A number with no mark means an inactive call.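 The calls were made as follows: active = AUC reduced over 20% with Padj below 0.05 in at least 2 of 3 replicates; inactive = otherwise.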
Assays:
Roseburia intestinalis = experiment: growth AUC relative to DMSO control (median of replicates) (fraction); higher = more growth (less inhibition), active = hit call of the paper; details: 20 µM; 24 h
Procedure, shortened: (§1)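 In round-bottom 96-well plates sealed with pierced gas-permeable seals, gut bacterial monocultures in mGAM were grown anaerobically at 37 °C from OD600 0.05 with 20 µM compound (1% DMSO). OD600 readings were taken hourly for 24 h, and the minimum OD was set to 0. Area under the growth curve was then normalised to the plate median of solvent-only wells, or to row and column medians on the industrial chemical plate. The value given is the median of three biological replicates grown on separate days.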

Streptococcus salivarius = experiment: as above; details: 20 µM; 24 h
Procedure, shortened: as §1

Structure (SMILES) | growth AUC (Roseburia intestinalis) | growth AUC (Streptococcus salivarius)
CCOC(=O)[C@@H](C)Oc1ccc(Oc2cnc3cc(Cl)ccc3n2)cc1 | 1.01 | 1.04
NC(=S)Nc1cccc2ccccc12 | 0.917 | 0.886
C/C=C/C(=O)Oc1c(C(C)CCCCCC)cc([N+](=O)[O-])cc1[N+](=O)[O-] (mixture of isomers) | 0.809 | 0.301 (active)
COCC(=O)N(c1c(C)cccc1C(=O)O)C(C)C(=O)O (stereo not drawn) | 1.02 | 0.982
CCN(CC)c1nc(C)cc(=O)[nH]1 | 1.01 | 1.04
Clc1ccc(CSc2ccc(Cl)cc2)cc1 | 0.965 | 1.01
CCN(CC)C(=O)c1cccc(C)c1 | 0.967 | 0.96
[S] | 0.952 | 0.997
C=CCOC(Cn1ccnc1)c1ccc(Cl)cc1Cl (stereo not drawn) | 0.767 (active) | 0.915
C[S+](C)CCC(=O)O.[Cl-] | 1.01 | 0.994
CCCCCCC(C)OC(=O)C(C)Oc1ccc(Cl)cc1C (stereo not drawn) | 0.986 | 0.973
O=C(O)[C@@H](S)[C@@H](S)C(=O)O | 1 | 0.997
CCCCCCCC/C=C\CCCCCCCCCCCC(=O)O | 0.973 | 0.898
Nc1ccc(O)cc1 | 1.01 | 0.947
O=C(O)CNC(=O)c1cnccc1C(F)(F)F | 1.03 | 1
O=C(O)Cc1c[nH]c2ccccc12 | 1.1 | 1.01
CC(C)(CO)C(O)(CCc1ccc(Cl)cc1)Cn1cncn1 (stereo not drawn) | 0.935 | 0.987
CCC([O-])=C1C(=O)CC(C(=O)[O-])CC1=O.[Ca+2] (stereo not drawn) | 1.12 | 0.917
CC(C)NS(=O)(=O)NC(=O)c1cc(-n2c(=O)cc(C(F)(F)F)[nH]c2=O)c(F)cc1Cl | 1 | 1
Cc1nn(C)c(Oc2ccccc2)c1/C=N/OCc1ccc(C(=O)OC(C)(C)C)cc1 | 0.924 | 0.993
NC(=O)Cc1cccc2ccccc12 | 1.05 | 1.05
NC(Cn1cncn1)C(=O)O (stereo not drawn) | 1 | 0.998
CCCOC(=O)c1ccc(C(=O)OCCC)nc1 | 0.977 | 0.996
CCc1cccc(C)c1NC(=O)CS(=O)(=O)[O-].[Na+] | 1 | 1.01
COC(=O)C(C)Oc1ccc(Cl)cc1C (stereo not drawn) | 1.04 | 0.988
CCCCCCCCc1c(CC)nc2ncnn2c1N | 0.948 | 0.985
CCOCN(C(=O)C(=O)O)c1c(C)cccc1CC | 0.996 | 1.04

Structure (SMILES) | growth AUC (Roseburia intestinalis) | growth AUC (Streptococcus salivarius)
COc1cc(OC)nc(NC(=O)NS(=O)(=O)c2c(Cl)nc3ccccn23)n1 | 1 | 1.05
CCCCC(CC)COC(=O)COc1cc(Cl)c(Cl)cc1Cl (stereo not drawn) | 0.966 | 1
Oc1cccc2ccccc12 | 0.952 | 0.986
COC(=O)COc1ccc(Cl)cc1C | 0.975 | 1.01
CCNc1nc(Cl)nc(N(CC)CC)n1 | 1.01 | 1.02
NC(=O)c1nn(-c2c(Cl)cc(C(F)(F)F)cc2Cl)c(N)c1S(=O)C(F)(F)F (stereo not drawn) | 0.992 | 0.977
CN1CCC[C@H]1c1cccnc1 | 0.933 | 0.949
COC1CCC2(CC1)NC(=O)C(c1cc(C)ccc1C)=C2OC1OC(CO)C(O)C(O)C1O (stereo not drawn) | 1 | 1.01
CC(C)CCCCCOC(=O)C(C)Oc1ccc(Cl)cc1Cl (stereo not drawn) | 1.03 | 0.982
COC(=O)c1ccc(C(=O)OC)cc1 | 0.997 | 0.951
N#Cc1ccccc1NC(=O)c1snc(Cl)c1Cl | 0.992 | 0.991
Br[C@@H]1CC[C@H](Br)[C@H](Br)CC[C@@H](Br)[C@@H](Br)CC[C@H]1Br | 0.962 | 0.868
NC1=C(Cl)C(=O)c2ccccc2C1=O | 0.963 | 1
S=C([S-])NCCNC(=S)[S-].S=C([S-])NCCNC(=S)[S-].[Mn+2].[Zn+2] | 0.999 | 1.03
CCCCC(CC)CN1C(=O)C2C(C1=O)[C@H]1C=C[C@@H]2C1 (mixture of isomers) | 1.07 | 1
COC(=O)c1c(Cl)nn(C)c1S(=O)(=O)NC(=O)Nc1nc(OC)cc(OC)n1 | 1.04 | 1.05
COc1cc(OC)nc(NC(=O)NS(=O)(=O)Nc2ccccc2C(=O)C2CC2)n1 | 1.1 | 0.955
COC(=O)Cc1cccc2ccccc12 | 1.04 | 1.01
COCCOc1ccccc1S(=O)(=O)NC(=O)Nc1nc(OC)nc(OC)n1 | 0.907 | 0.98
CCOC(=O)C(C)Oc1ccc(Oc2nc3ccc(Cl)cc3o2)cc1 (racemic) | 1.02 | 1.01
Cc1cc(C)c(C2=C(O)C3(CCCC3)OC2=O)c(C)c1 | 1.02 | 0.985
COc1cc(Cl)ccc1Oc1ccc(Cl)cc1Cl | 0.991 | 1.05
CCNc1nc(N)[nH]c(=O)n1 | 1.06 | 0.978
Cc1cccc(C)c1N(CC(=O)O)C(=O)CS(=O)(=O)[O-].[Na+] | 0.979 | 0.972
COC(=O)Nc1ccc(Cl)c(Cl)c1 | 1 | 0.918
CCNc1nc(NC(C)(C)C)nc(OC)n1 | 1.05 | 1
CCc1cccc(C)c1N(C(=O)C(=O)O)C(C)COC (stereo not drawn) | 0.982 | 1

Structure (SMILES) | growth AUC (Roseburia intestinalis) | growth AUC (Streptococcus salivarius)
COC(=O)C(C)Oc1ccc(Oc2ccc(C(F)(F)F)cn2)cc1 (stereo not drawn) | 0.956 | 0.96
CCCCOC(=O)COc1ccc(Cl)cc1Cl | 1.04 | 1.01
CCc1nc2ncnn2c(N)c1CCCC(=O)O.Cl | 0.991 | 1.01
CC(C)([CH2][Sn]([CH2]C(C)(C)c1ccccc1)([CH2]C(C)(C)c1ccccc1)[O][Sn]([CH2]C(C)(C)c1ccccc1)([CH2]C(C)(C)c1ccccc1)[CH2]C(C)(C)c1ccccc1)c1ccccc1 | 1.02 | 0.972
Oc1c(Cl)cc(Cl)c(Cl)c1Cc1c(O)c(Cl)cc(Cl)c1Cl | 0.0498 (active) | 0.0329 (active)
O=[N+]([O-])c1ccc2c(c1)Cc1ccccc1-2 | 1.01 | 0.988
Cc1cccc(C)c1N(C(=O)CCl)C1CCOC1=O (stereo not drawn) | 1.08 | 0.86
Cc1nc(C(F)(F)F)c(C(=O)Nc2c(Br)cc(OC(F)(F)F)cc2Br)s1 | 1.08 | 0.972
CC(C)N(C(=O)CS(=O)CC(=O)O)c1ccc(F)cc1 (stereo not drawn) | 1.03 | 0.948
Oc1ccccc1O | 1.1 | 0.987
COc1cc(OC)nc(NC(=O)NS(=O)(=O)Nc2ccccc2C(=O)N(C)C)n1 | 0.981 | 0.99
Nc1nc2ccccc2[nH]1 | 0.901 | 0.953
COCCN(C(=O)CO)c1c(C)cccc1C(=O)O | 1.01 | 0.965
CCNC(=O)[C@@H](C)OC(=O)Nc1ccccc1 | 1.14 | 1.02
O=S(Cc1ccc(Cl)cc1)c1ccc(Cl)cc1 (stereo not drawn) | 1.01 | 0.984
FC(F)(F)C(=NOCC1OCCO1)c1ccc(Cl)cc1 | 1.17 | 1.02
Nc1ccc(S(=O)(=O)Nc2nccs2)cc1 | 0.993 | 1.02
NS(=O)(=O)[O-].[NH4+] | 1.06 | 1.01
COC1CCC2(CC1)NC(=O)C(c1cc(C)ccc1C)C2O (stereo not drawn) | 0.974 | 1.04
CC1=C(C(=O)Nc2ccccc2)CCCO1 | 0.996 | 1.03
CC(C)Nc1nc(N)nc(Cl)n1 | 1.06 | 0.988
CNC(=O)/C(=N/OC)c1ccccc1COc1cc(C(=O)O)ccc1C | 0.996 | 0.995
CCC/C(=N\OCC)C1=C(O)CC(C2CCCSC2)CC1=O (stereo not drawn) | 0.937 | 0.974
NC(=O)C1CO1 (stereo not drawn) | 0.855 | 1.01
Cc1nn(C)c(F)c1C(=O)Nc1ccccc1C(C)CC(C)C (stereo not drawn) | 0.963 | 1.02

Reference: the supplement of paper PMC12669032
